Laboratory results from PubChem BioAssay AID1159580 (chemical genetic matrix, 2015).
In all, about 5,500 compounds went through this assay and about 2,000 (36%) were called active. Not shown: some 18% with an inconclusive outcome. Cut-off read from the data, not from the text of the source: active = normalized growth mostly below about 0.91 (no sharp cut-off); inconclusive = no clear call, values can overlap the other calls; inactive = mostly above about 0.92. The list shows a part of the results.

Test: chemical genetic growth profiling, strain panel (AID 1159580);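 note: tested at 20 µM; growth read once vehicle control cultures reached saturation at 30 °C; 1 = growth at the plate median or of vehicle wells; lower values mean less growth of the strain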
Conditions: growth OD
[1] = S. cerevisiae deletion strains, locus YDL101C, strain DUN1, hits give low values
[2] = S. cerevisiae deletion strains, locus YHR030C, strain SLT2, hits give low values

Measured: normalized growth

N/C(=N/OC(=O)Nc1ccccc1)c1ccc(C2SCCS2)cc1
active: S. cerevisiae deletion strains, locus YAL013W, strain DEP1, hits give low values 0.889 | S. cerevisiae deletion strains, locus YBR229C, strain ROT2, hits give low values 0.892 | [1] 0.753 | S. cerevisiae deletion strains, locus YEL061C, strain CIN8, hits give low values 0.833 | S. cerevisiae deletion strains, locus YGR078C, strain PAC10, hits give low values 0.879 | [2] 0.343 | S. cerevisiae deletion strains, locus YHR087W, strain rtc3, hits give low values 0.829 | S. cerevisiae deletion strains, locus YJR043C, strain POL32, hits give low values 0.89 | S. cerevisiae deletion strains, locus YJR075W, strain HOC1, hits give low values 0.772 | S. cerevisiae deletion strains, locus YKL190W, strain CNB1, hits give low values 0.924 | S. cerevisiae deletion strains, locus YLR039C, strain RIC1, hits give low values 0.767 | S. cerevisiae deletion strains, locus YLR085C, strain ARP6, hits give low values 0.39 | S. cerevisiae deletion strains, locus YLR262C, strain YPT6, hits give low values 0.759 | S. cerevisiae deletion strains, locus YML094W, strain GIM5, hits give low values 0.801 | S. cerevisiae deletion strains, locus YMR219W, strain ESC1, hits give low values 0.884 | S. cerevisiae deletion strains, locus YMR263W, strain SAP30, hits give low values 0.87 | S. cerevisiae deletion strains, locus YMR307W, strain GAS1, hits give low values 0.557 | S. cerevisiae deletion strains, locus YNL153C, strain GIM3, hits give low values 0.652 | S. cerevisiae deletion strains, locus YNL298W, strain CLA4 (second series), hits give low values 0.797 | S. cerevisiae deletion strains, locus YNR030W, strain Alg12, hits give low values 0.81 | S. cerevisiae deletion strains, locus YPL055C, strain LGE1, hits give low values 0.694 | S. cerevisiae deletion strains, locus YPR135W, strain CTF4, hits give low values 0.436
inactive: S. cerevisiae deletion strains, locus YDL134C, strain PPH21, hits give low values 0.972 | S. cerevisiae deletion strains, locus YDR150W, strain NUM1, hits give low values 0.851 | S. cerevisiae deletion strains, locus YGR229C, strain SMI1, hits give low values 1.01 | S. cerevisiae deletion strains, locus YNL322C, strain KRE1, hits give low values 0.991 | S. cerevisiae strains, strain wild type, hits give low values 0.988

N/C(=N/O)c1ccc(Oc2ccc(C3SCCS3)cc2)c([N+](=O)[O-])c1
inactive: S. cerevisiae deletion strains, locus YAR019C, strain CDC15, hits give low values 1.01 | S. cerevisiae deletion strains, locus YBL105C, strain PKC1, hits give low values 0.992 | S. cerevisiae deletion strains, locus YBR135W, strain CKS1, hits give low values 0.979 | S. cerevisiae deletion strains, locus YBR136W, strain MEC1, hits give low values 1.01 | S. cerevisiae deletion strains, locus YBR160W, strain CDC28, hits give low values 0.997 | S. cerevisiae deletion strains, locus YDL017W, strain CDC7, hits give low values 0.992 | S. cerevisiae deletion strains, locus YDL028C, strain MPS1, hits give low values 1.01 | [1] 0.991 | S. cerevisiae deletion strains, locus YDL108W, strain KIN28, hits give low values 0.99 | S. cerevisiae deletion strains, locus YDL132W, strain cdc53, hits give low values 0.973 | S. cerevisiae deletion strains, locus YDL214C, strain PRR2, hits give low values 0.992 | S. cerevisiae deletion strains, locus YDR052C, strain DBF4, hits give low values 0.992 | S. cerevisiae deletion strains, locus YDR054C, strain cdc34, hits give low values 0.988 | S. cerevisiae deletion strains, locus YDR226W, strain ADK1, hits give low values 0.998 | S. cerevisiae deletion strains, locus YDR477W, strain SNF1, hits give low values 1.01 | S. cerevisiae deletion strains, locus YER123W, strain YCK3, hits give low values 1.01 | S. cerevisiae deletion strains, locus YER133W, strain GLC7, hits give low values 0.994 | S. cerevisiae deletion strains, locus YFL009W, strain cdc4, hits give low values 0.992 | S. cerevisiae deletion strains, locus YFL029C, strain CAK1, hits give low values 1 | S. cerevisiae deletion strains, locus YFR003C, strain YPI1, hits give low values 0.985 | S. cerevisiae deletion strains, locus YFR019W, strain FAB1, hits give low values 1.02 | S. cerevisiae deletion strains, locus YFR028C, strain CDC14, hits give low values 1 | S. cerevisiae deletion strains, locus YGR040W, strain KSS1, hits give low values 1 | S. cerevisiae deletion strains, locus YGR052W, strain FMP48, hits give low values 1.07 | S. cerevisiae deletion strains, locus YGR092W, strain DBF2, hits give low values 0.993 | [2] 0.874 | S. cerevisiae deletion strains, locus YHR079C, strain IRE1, hits give low values 1.06 | S. cerevisiae deletion strains, locus YHR082C, strain KSP1, hits give low values 1.12 | S. cerevisiae deletion strains, locus YHR205W, strain SCH9, hits give low values 1.01 | S. cerevisiae deletion strains, locus YIL147C, strain SLN1, hits give low values 0.996 | S. cerevisiae deletion strains, locus YJL095W, strain BCK1, hits give low values 1.01 | S. cerevisiae deletion strains, locus YJL128C, strain PBS2, hits give low values 0.93 | S. cerevisiae deletion strains, locus YJL157C, strain FAR1, hits give low values 1.01 | S. cerevisiae deletion strains, locus YJR016C, strain ILV3, hits give low values 0.993 | S. cerevisiae deletion strains, locus YJR066W, strain TOR1 (second series), hits give low values 1.01 | S. cerevisiae deletion strains, locus YJR066W, strain TOR1, hits give low values 1.02 | S. cerevisiae deletion strains, locus YKL048C, strain ELM1, hits give low values 0.988 | S. cerevisiae deletion strains, locus YKL067W, strain YNK1, hits give low values 0.981 | S. cerevisiae deletion strains, locus YKL101W, strain HSL1, hits give low values 0.986 | S. cerevisiae deletion strains, locus YKL193C, strain SDS22, hits give low values 0.979 | S. cerevisiae deletion strains, locus YKL203C, strain TOR2, hits give low values 1.11 | S. cerevisiae deletion strains, locus YLR113W, strain HOG1, hits give low values 1.02 | S. cerevisiae deletion strains, locus YLR133W, strain CKI1, hits give low values 1.01 | S. cerevisiae deletion strains, locus YLR403W, strain SFP1, hits give low values 1.05 | S. cerevisiae deletion strains, locus YML070W, strain DAK1, hits give low values 1.01 | S. cerevisiae deletion strains, locus YMR001C, strain CDC5, hits give low values 1 | S. cerevisiae deletion strains, locus YMR205C, strain PFK2 (second series), hits give low values 0.994 | S. cerevisiae deletion strains, locus YMR277W, strain FCP1, hits give low values 0.995 | S. cerevisiae deletion strains, locus YNL006W, strain LST8, hits give low values 0.988 | S. cerevisiae deletion strains, locus YNL020C, strain ARK1, hits give low values 1.03 | S. cerevisiae deletion strains, locus YNL161W, strain CBK1, hits give low values 0.981 | S. cerevisiae deletion strains, locus YNL183C, strain NPR1, hits give low values 1.08 | S. cerevisiae deletion strains, locus YNL207W, strain RIO2, hits give low values 0.984 | S. cerevisiae deletion strains, locus YNL222W, strain SSU72, hits give low values 0.979 | S. cerevisiae deletion strains, locus YNL307C, strain MCK1 (second series), hits give low values 1.02 | S. cerevisiae deletion strains, locus YOL078W, strain AVO1, hits give low values 0.978 | S. cerevisiae deletion strains, locus YOL136C, strain PFK27, hits give low values 1.02 | S. cerevisiae deletion strains, locus YOR061W, strain CKA2, hits give low values 0.995 | S. cerevisiae deletion strains, locus YOR119C, strain RIO1, hits give low values 1.04 | S. cerevisiae deletion strains, locus YOR231W, strain MKK1, hits give low values 1.03 | S. cerevisiae deletion strains, locus YOR329C, strain SCD5, hits give low values 0.991 | S. cerevisiae deletion strains, locus YPL031C, strain PHO85, hits give low values 0.998 | S. cerevisiae deletion strains, locus YPL153C, strain RAD53, hits give low values 0.988 | S. cerevisiae deletion strains, locus YPL204W, strain HRR25, hits give low values 1 | S. cerevisiae deletion strains, locus YPL209C, strain IPL1, hits give low values 0.984 | S. cerevisiae deletion strains, locus YPL256C, strain CLN2, hits give low values 0.995 | S. cerevisiae deletion strains, locus YPR025C, strain CCL1, hits give low values 0.985 | S. cerevisiae deletion strains, locus YPR106W, strain ISR1, hits give low values 0.994 | S. cerevisiae deletion strains, locus YPR111W, strain DBF20, hits give low values 0.978 | S. cerevisiae deletion strains, strain NNK1, hits give low values 0.995 | S. cerevisiae deletion strains, strain TSCII, hits give low values 1.01
